TDP1 block: blocks human tyrosyl-DNA phosphodiesterase 1; Q9NUW8; recombinant TDP1, AlphaScreen DNA substrate cleavage; Potency, µM (highest dose often 130 µM), for inactives: at the highest dose activity change, negative = inhibition, most hits filed as inhibitors; 0.28% of 350,000 active; also: potency is read from the fitted curve at half-maximal effect; nearly all actives have a fitted effect of over 40% in size
Target sequence (Q9NUW8 whole entry, looked up): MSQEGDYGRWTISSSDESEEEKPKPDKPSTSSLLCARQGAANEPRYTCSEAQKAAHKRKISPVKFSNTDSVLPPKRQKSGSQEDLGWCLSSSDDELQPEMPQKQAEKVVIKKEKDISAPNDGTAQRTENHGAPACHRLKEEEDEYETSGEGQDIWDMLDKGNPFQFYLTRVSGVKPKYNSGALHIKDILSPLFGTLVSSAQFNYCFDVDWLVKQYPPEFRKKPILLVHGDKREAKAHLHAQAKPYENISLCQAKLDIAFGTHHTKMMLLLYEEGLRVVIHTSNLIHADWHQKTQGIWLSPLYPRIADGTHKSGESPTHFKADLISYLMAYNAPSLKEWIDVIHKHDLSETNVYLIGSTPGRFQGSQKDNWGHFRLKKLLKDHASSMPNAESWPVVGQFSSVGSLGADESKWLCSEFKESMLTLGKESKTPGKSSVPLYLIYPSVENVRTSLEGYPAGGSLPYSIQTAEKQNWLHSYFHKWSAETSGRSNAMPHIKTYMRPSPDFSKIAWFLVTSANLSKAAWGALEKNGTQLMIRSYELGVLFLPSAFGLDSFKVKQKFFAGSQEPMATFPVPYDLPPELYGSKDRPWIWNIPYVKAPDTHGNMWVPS
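Recombinant human Tdp1 (E. coli-expressed, 1 nM final) preincubated with compounds 15 min at room temperature, then 5'-biotin/3'-phosphotyrosine-FITC DNA substrate (15 nM final) added for 5 min. AlphaScreen beads (10 ug/ml final) added 10 min; cleavage lowers signal.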
ELG1 repair inh: inhibitors of ELG1-dependent DNA repair in HEK293T cells; Potency, µM (highest dose often 46.1 µM), without a hit: at the top dose activity change, negative = inhibition, usual class: inhibitors; 2.3% of 330,000 active; HEK293T ELG1-luciferase reporter, luminescence, 16 h; DNA damage induced by 5-fluorouridine; also: potency is read from the fitted curve at half-maximal effect; nearly all actives have a fitted effect of over 55% in size
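Reporter activity after DNA damage by 5-fluorouridine is monitored. Compound-treated cells incubate 16 hr at 37 °C, then ONE-Glo is added for 30 min before luminescence reading.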
IL1B secr inh: inflammasome signaling inhibition, IL-1 beta readout; THP-1 LPS/ATP IL-1B secretion, AlphaLISA, 16 h; active compounds read low; activity change, % at 57.5 µM; 4.7% of 360,000 active; AID 743279; in the data active = activity change below about -50%; inconclusive = mostly about -30% to -49%
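THP-1 cells pretreated 1 hr with compounds (up to 57.5 uM final), then stimulated with LPS (250 ng/mL final) plus ATP (1.25 mM final); secreted IL-1B measured by AlphaLISA after 16 hr, decreased signal indicating inhibition.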
DT40 TDP1 CPT: growth inhibition of DT40 Tdp1-/-;hTDP1 cells with camptothecin (screen for TDP1 inhibitors); chicken DT40 Tdp1-/-;hTDP1 cells + 20 nM CPT, ATP luminescence, 48 h; Potency, µM (highest dose often 46.2 µM), for the others: top-dose activity change, negative = growth inhibition, usual class: inhibitors; 12% of 420,000 active; AID 686979; also: potency is read from the fitted curve at half-maximal effect; nearly all actives have a fitted effect of over 55% in size
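Chicken DT40 Tdp1-/- cells complemented with human TDP1, 400 cells/well, exposed to compounds plus 20 nM camptothecin for at least 48 h at 37 C; viability read as ATP content by CellTiter-Glo luminescence.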
TDP1 cell noCPT: qHTS for Inhibitors of human tyrosyl-DNA phosphodiesterase 1 (TDP1): qHTS in cells in absence of CPT | DT40 Tdp1-/- hTDP1 cells, no CPT, ATP luminescence, 48 h | Potency, µM (series often up to 46.2 µM), inactives show at the top dose activity change, negative = growth inhibition, hits mostly inhibitors | 15% of 420,000 active | AID 686978, 2013; also: potency is read from the fitted curve at half-maximal effect; nearly all actives have a fitted effect of over 55% in size
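Chicken DT40 Tdp1-/- cells stably complemented with human TDP1 were seeded at 400 cells/well with DMSO in place of 20 nM camptothecin. After compound pinning, cells grew at least 48 hr at 37 °C; viability read by CellTiter-Glo luminescence.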
Giardia killer: Giardia lamblia killing; Giardia lamblia trophozoite viability; AID 540267; 0.15% of 340,000 active; activity change, % at 7.66 µM, hits read low; in the data active = activity change below about -80%; inconclusive = between about -30% and that limit;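 also: parasites exposed to compound for two days anaerobically before the ATP read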
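Viability, read as ATP luminescence: trophozoites at 100 cells/well, compound added, 48 hrs anaerobic at 37 deg C, then 15-30 min room-temperature development before reading.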
The depositor's hits bear a star; u = inconclusive; x = no result given; [ ] = remark or other dose. Most compounds without a hit are left out; they make up all but 19% or so of the library. Unless noted, calls follow the shape of the dose curve; as a rule, active = well fitted curve in the direction sought with a large enough effect; inconclusive = small, poorly fitted or top-dose-only effect, or another doubt; inactive = no such curve, though single readings can be large; an effect the other way counts as inactive or inconclusive. % is scaled to controls: 0 for no effect and ±100 for the full control effect.

SMILES	TDP1 block	ELG1 repair inh	IL1B secr inh	DT40 TDP1 CPT	TDP1 cell noCPT	Giardia killer
Cc1ccc2cc(C#N)c(N3CCN(C(=O)c4ccccc4)CC3)nc2c1	-6.4%	u	u	20.6µM*	10.3µM*	-25.7
CCN(CC)C(=O)C1CCCN(c2ccc([N+](=O)[O-])cc2/C=N/NC(=O)c2cccc(O)c2)C1 (stereo not given)	3.8%	u	-60.6*	u	u	-0.2
Cn1c(CNc2cccc(Cl)c2)nnc1SCC#N	1.2%	-1.1%	33.9	7.2%	-0.1%	2.1
COc1ccc(Cn2c(-c3ccc(OC)cc3)nc3c(c(=O)c4ccccc4n3C)c2=O)cc1	-1.8%	u	x	x	x	x
COC(=O)N(C)C[C@H]1OCc2cnnn2CCCC(=O)N([C@H](C)CO)C[C@H]1C	x	x	17.2	6.9%	-12.8%	x
CCc1nnc(SCc2nc(-c3ccccc3F)oc2C)c2cc3sccc3n12	2.6%	x	x	-24.4%	u	x
COc1cc(-c2nnc3n2N=C(c2ccccc2)CS3)cc(OC)c1OC	2.1%	9.2µM*	16.7	1.46µM*	1.46µM*	11.5
CCOC(=O)C1=C(COC(=O)/C=C/c2ccc(SC)cc2)NC(=O)NC1C (stereo not given)	x	10.3µM*	-21.6	-25.3%	u	-3.7
CC1(C(=O)NC2CCCCCC2)CCN1C(=O)C1(c2ccccc2)CC1 (stereo not given)	x	x	-2.9	11.6µM*	18.4µM*	x
C/C(=N\NC(=O)CNc1ccc(F)cc1)c1cc2ccccc2o1	4.8%	-17.2%	-26.4	7.6%	-16.3%	-14.9
COc1cc(OC)cc(C(=O)NCCCCc2ccccc2)c1	x	x	10.2	u	13µM*	-4.2
CCOCCCNC(=O)c1cc(Cl)c(NC(=O)C2=C(C)OCCS2)cc1OC	x	-20.0%	-18.2	u	11.6µM*	-17.4
COC(=O)c1c(C)oc2ccc(N(C(C)=O)S(=O)(=O)c3ccccc3)cc12	x	-22.2%	-2.2	14.6µM*	-104.8%	1.1
CC1Sc2ccc(S(=O)(=O)CCC(=O)NC3CCCC(C)C3C)cc2NC1=O (stereo not given)	7.3%	-11.5%	21.8	20.6µM*	20.6µM*	5.7
COc1ccc(-c2nc(CSCC(=O)N3CCc4ccccc4C3)c(C)o2)cc1OC	5.2%	u	u	u	20.6µM*	1.2
CCn1c(=O)cc(C(F)(F)F)[nH]c1=S	0.0%	u	9.6	-28.8%	u	-17.7
Cc1nc2cc(NC(=O)[C@@H]3C[C@@H](Sc4ccccn4)CN3Cc3ccc(F)cc3F)ccc2s1	x	x	x	-1.1%[9.04 µM]	-9.1%	x
CC(C)(C)c1ccc(CC(=O)N2CCC2(C)C(=O)NCc2cccc3ccccc23)cc1 (stereo not given)	x	x	u	23.1µM*	25.9µM*	x
C[C@H](CO)N1C[C@H](C)[C@@H](CN(C)CC2CCCCC2)Oc2c(NC(=O)CCC(F)(F)F)cccc2C1=O	2.7%	-23.3%	7.3	20.6µM*	14.6µM*	16.9
Cc1cc(OC(C)C(=O)N2CCC(c3nc4ccccc4o3)CC2)ccc1Cl (stereo not given)	-1.6%	x	x	23.1µM*	14.6µM*	x
COc1ccc2c(Cl)c(C(=O)N/N=C/c3c(C)[nH]c4ccccc34)sc2c1	5.5%	23.1µM*	-1.0	u	u	-6.7
O=CN/C=C/c1cc(F)cc(F)c1F	5.6%	x	x	x	x	x
CC[C@]12c3[nH]c4cc(-c5ccco5)ccc4c3CCN1C(=O)[C@@H](CC(=O)NCC13CC4CC(CC(C4)C1)C3)C[C@@H]2C(=O)N1CCN(C(=O)C2CC2)CC1	2.3%[56.1 µM]	u	u	u	23.1µM*	-4.8
O=C(NCCc1ccccc1)C1CCCN1C(=O)Nc1ccc(Cl)cc1 (stereo not given)	0.7%	-8.6%	12.2	16.4µM*	u	-1.9
Cc1ccc(F)cc1C(=O)N1CCCCC1c1cc(C(=O)NC(C)C)no1 (stereo not given)	x	x	-55.7*	-1.0%	-27.0%	x
SMILES	TDP1 block	ELG1 repair inh	IL1B secr inh	DT40 TDP1 CPT	TDP1 cell noCPT	Giardia killer
CCOc1cc(N2CCOCC2)c(OCC)cc1NC(=O)CN1CCSC1=O	-15.1%[56.1 µM]	7.8%	-12.4	-28.8%	-20.2%	-29.4
Cc1cc[n+](-c2[nH]c(=O)sc2/C=N/N=C(\[O-])c2ccncc2)cc1	39.8µM*	1.3%	5.8	-11.5%	2.3%	-6.5
COc1cc(=O)n2c(c1C(=O)N(C)Cc1cscn1)CCN(C(=O)c1ccc(C)cc1C)CC2	x	x	x	6.6%	-6.3%	x
CCOC(=O)c1scc(-c2ccccc2)c1S(=O)(=O)Nc1ccccc1OC	5.8%	x	x	18.4µM*	20.6µM*	x
CCCCn1c(=O)nc2n(-c3ccc(Cl)cc3)c3ccccc3cc-2c1=O	8.1%	5.6%	-8.0	-13.3%	-23.4%	12.6
Cc1ccn2c(Nc3ccc4c(c3)OCCO4)c(-c3ccc(N(C)C)cc3)nc2c1	2.1%[12.3 µM]	x	x	u	u	x
COc1cccc(CN2CCN(C(c3ccccc3)c3ccccc3)CC2)c1O	7.3%	u	-12.3	u	20.6µM*	20.8
COc1cccc(-c2nnc3n2N=C(c2ccc(OC)cc2OC)CS3)c1	16.8%	x	x	x	x	x
COc1cc(/C(C)=N/NC(=S)NC(C)C)cc(OC)c1OC	-1.4%	u	u	1.3µM*	1.16µM*	8.5
COCCN(CCOC)c1nc(C)nc2c1nc(-c1ccccc1)n2CCCN(C)C	7.5%	x	x	x	x	x
COc1ccc(/C=C/c2nnc(NC(=O)CSc3ccc(Cl)cc3)s2)cc1	2.6%	u	6.5	6.51µM*	16.4µM*	6.4
CN(C1CCCCC1)S(=O)(=O)c1cccc(C#N)c1	-6.7%	7.0%	19.3	-8.6%	u	-2.5
CCC(C)(C)NC(=O)CCCSc1nc2ccccc2[nH]1	x	11.1%	0.0	-28.0%	2.3%	19.9
COc1ccc(Cn2c(C)nc3c(c(=O)c4ccccc4n3C)c2=O)cc1	-2.9%	6.3%	-11.0	-19.1%	u	0.9
COc1ccc(CN(C(=O)CSc2nnc(-c3ccccc3F)o2)c2ccc(F)cc2)cc1	3.3%	u	11.3	18.4µM*	12.6µM*	-10.7
CCN(C(=O)CSc1nc2ccccc2n1Cc1ccccc1C#N)c1ccccc1	1.2%	x	x	14.6µM*	13µM*	x
Cc1ccc(/C=C(\NC(=O)c2ccc(C)cc2)c2nc(=S)[nH][nH]2)cc1	9.8%	u	-11.0	14.6µM*	u	3.0

Assay outcomes (PubChem BioAssay)
